The results in this text go back to PubChem BioAssay (NCATS).

Structures are written as SMILES. Inconclusive results are not listed. A number with no mark means an inactive call. Calls follow the shape of the dose curve; as a rule, active = well fitted inhibition curve with a large enough effect; inconclusive = small, poorly fitted or top-dose-only effect; inactive = no such curve, though single readings can be large or run the other way.
% is scaled to controls: 0 for no effect and ±100 for the full control effect.

This assay is described as follows: Primary qHTS for small molecule stabilizers of the endoplasmic reticulum resident proteome: Secreted ER Calcium Modulated Protein (SERCaMP) assay (AID 1508630). The settings on record: SH-SY5Y GLuc-SERCaMP (Gaussia luciferase released on ER calcium loss) secretion, thapsigargin, luminescence; series mostly up to 38.4 µM; activity change, negative = inhibition: at the top concentration. The text has this: Assay Provider: Brandon K. Harvey Ph.D.
National Institute on Drug Abuse, National Institutes of Health, Baltimore, MD
Endoplasmic reticulum (ER) dysregulation is associated with human pathologies including neurodegenerative, cardiovascular, muscular, and diabetic conditions. Maintenance of ER calcium is critical for functions of the ER and its depletion can lead to loss of ER resident proteins, in a process termed exodosis. Therapeutic compounds capable of attenuating the redistribution of ER proteins under pathological conditions may slow or stop disease progression. To identify such compounds, we performed a quantitative high-throughput screen (qHTS) using the SERCaMP assay, which monitors secretion of ER resident proteins triggered by calcium depletion.
SERCaMP was initially developed as a reporter of ER calcium homeostasis using a Gaussia luciferase with a modified signal peptide and carboxy-terminus (GLuc-SERCaMP), modifications that confer secretion of the reporter in response to ER calcium depletion (Henderson et al., 2014). The assay was used to screen 9,501 compounds, including a collection of drugs approved by the FDA (US), EMA (EU), NHI (Japan), and HC (Canada) regulatory agencies (Huang et al., 2011). Since the SERCaMP reporter reflects the exodosis phenomenon (Trychta et al., 2018a), compounds identified in the screen have the potential to prevent exodosis by different mechanisms such as stabilizing ER calcium or augmenting ERS retrieval.
1. Henderson, M.J., Wires, E.S., Trychta, K.A., Richie, C.T., and Harvey, B.K. (2014). SERCaMP: a carboxy-terminal protein modification that enables monitoring of ER calcium homeostasis. Mol Biol Cell 25, 2828-2839.
2. Huang, R., Southall, N., Wang, Y., Yasgar, A., Shinn, P., Jadhav, A., Nguyen, D.T., and Austin, C.P. (2011). The NCGC pharmaceutical collection: a comprehensive resource of clinically approved drugs enabling repurposing and chemical genomics. Sci Transl Med 3, 80ps16.
3. Trychta, K.A., Back, S., Henderson, M.J., and Harvey, B.K. (2018a). KDEL Receptors Are Differentially Regulated to Maintain the ER Proteome under Calcium Deficiency. Cell Rep 25, 1829-1840 e1826.
SEQUENCE No. (1, 2, 3, etc.); […] (e.g., Cells, Incubation, Reagent, etc.); VALUE and DESCRIPTION.
1; Reagent; 5 uL; 1000 SH-SY5Y cells per wells
3; Compound; 23 nL; Control inhibitor / compound library
5; Reagent; 100 nM; Thapsigargin
7; Reagent; 1 uL; 0.5x coelenterazine
8; Detection; Luminescence; ViewLux imaging system
NOTES (numbers refer to sequence above)
1; SH-SY5Y human neuroblastoma cells stably expressing GLuc-SERCaMP (SH-SY5Y-GLuc-ASARTDL) cells were seeded in 1,536 well white tissue culture treated plates (Corning, Cat# 7464) in DMEM-high glucose-sodium pyruvate (ThermoFisher Scientific, Cat #10569) supplemented with 10% bovine growth serum (Hyclone), 10 U/ml penicillin (Gibco), 10 ug/ml streptomycin (Gibco), and 20 mM HEPES.
2; Assay plates were incubated for 5 hour at 37C in a humidified incubator containing 5% CO2.
3; qHTS libraries (23 nl, final concentrations of 1.53 uM, 7.67 uM, 38.3 uM) or controls (neutral control: DMSO, positive control: dantrolene) were added using a Kalypsis pin-tool Robotic System equipped with 1536 pinheads.
4; Cells were then incubated for 16 hours at 37C, 5% CO2.
5; Thapsigargin was added at 100 nM to deplete ER calcium stores.
6; Cells were incubated for 4 hour (37 °C, 5% CO2)
7; Gaussia luciferase in the medium was measured by adding 1 ul of 0.5x coelenterazine (final concentration 0.07x) prepared in Gaussia Luciferase Glow Assay Buffer (Pierce), without addition of the Cell Lysis Buffer Reagent.
8; Luminescence was measured using a ViewLux […] CCD imaging system (Perkin Elmer) equipped with clear filters. […] The same controls were also used for the calculation of the Z' factor, a measure of assay quality control, as previously described (Zhang et al., 1999). […]
Turning to `N#Cc1ccc(CN2CC3(CCNCC3)C2)cc1`, the “activity change, negative = inhibition” value was 46.2%.
In the case of `O=C(Oc1ccccc1)N1CCC[C@@]2(CCN(C(c3ccccc3)c3ccccc3)C2)C1`, the “activity change, negative = inhibition” value was -9.93%.
As for `O=C(Oc1ccccc1)N1CCC[C@@]2(CCN(Cc3cc(C(F)(F)F)cc(C(F)(F)F)c3)C2)C1`, the figure is -23.6%; as for `Cc1ccccc1-c1cncnc1NCCc1cnc[nH]1`, -13.3%.
For `CC(C)CN1CCCC2(CCN(C(=O)Oc3ccccc3)CC2)C1`, the “activity change, negative = inhibition” value is 4.43%.
`c1cnc(N2CC3(CCNCC3)C2)nc1`: the “activity change, negative = inhibition” value is 19.3%.
As to `CN1CCCCC1c1ccc(-c2cccnc2)nc1` (stereo not given), the “activity change, negative = inhibition” value was -0.624%.
Consider `C[C@@H]1O[C@@H](O[C@H]2CC[C@]3(C=O)C4CC[C@]5(C)[C@@H](C6=CC(=O)OC6)CC[C@]5(O)[C@@H]4CC[C@]3(O)C2)[C@H](O)[C@H](O)[C@H]1O` (stereo not given in full), for which the “activity change, negative = inhibition” value is 12.3%.
Then `N#Cc1ccc(CN2CC[C@@]3(CCCN(C(=O)Oc4ccccc4)C3)C2)cc1`, with -27.5%; and `O=C(Nc1cccc(F)c1)N1CC2(CCN(C(=O)Oc3ccccc3)CC2)C1`, with -4.66%.
As for `CN1CCN(c2ncc3ncc(=O)n(C)c3n2)CC1`, the figure is -28.7%.
As to `O=C(Oc1ccccc1)N1CCC2(CCN(Cc3ccccc3)CC2)CC1`, the “activity change, negative = inhibition” value was 2.36%.
As to `c1ccc(CN2CCCC3(CCNCC3)C2)cc1`, the “activity change, negative = inhibition” value is 18.2%.
Take `c1csc(CN2CC3(CCNCC3)C2)n1`: the “activity change, negative = inhibition” value is -8.26%.
Regarding `CC(C)CN1CC[C@@]2(CCCN(C(=O)Oc3ccccc3)C2)C1`, the “activity change, negative = inhibition” value was -18.8%.
As to `COC(=O)N1CCC2(CCN(CC(C)C)CC2)CC1`, the “activity change, negative = inhibition” value was 37.8%.
Then `CN1CCCC2(CCN(C(=O)c3ccncc3)CC2)C1`, with -33%.
Consider `CC(=O)OC[C@]12C[C@H](OC(=O)CC(C)C)C(C)=C[C@H]1O[C@H]1[C@H](O)[C@@H](OC(C)=O)[C@@]2(C)[C@]12CO2`, for which the “activity change, negative = inhibition” value is 138%.
Take `C[C@]12CC[C@@H](O)C[C@H]1CC[C@@H]1[C@H]2CC[C@]2(C)C(=O)CC[C@@H]12`: the “activity change, negative = inhibition” value is -4.98% [at 21.6 µM].
As for `O=C(Nc1cccc(F)c1)N1CC[C@@]2(CCCN(C(=O)Oc3ccccc3)C2)C1`, the figure is -25.6%; as for `O=C(Oc1ccccc1)N1CCC2(CC1)CCN(C(c1ccccc1)c1ccccc1)CC2`, -29.3%; as for `c1ccc(N2CC[C@@]3(CCCNC3)C2)nc1`, -13.7%.
Consider `CS(=O)(=O)N1CCC2(CC1)CN(Cc1ccncc1)C2`, for which the “activity change, negative = inhibition” value was 9.13%.
Regarding `O=C(c1csnn1)N1CCC[C@@]2(CCN(Cc3ccncc3)C2)C1`, the “activity change, negative = inhibition” value was 15%.
In the case of `O=C(c1ccncc1)N1CCC2(CC1)CN(Cc1ccccc1)C2`, the “activity change, negative = inhibition” value was 1.85%.
As for `CCCN(C/C=C\I)[C@@H]1CCc2ccc(O)cc2C1`, the figure is -9.16%.
As to `N#Cc1ccc(CN2CCCC3(CCN(C(=O)Oc4ccccc4)CC3)C2)cc1`, the “activity change, negative = inhibition” value is 9.43%.
Consider `Cc1nnc2ccc(-c3cccc(C(F)(F)F)c3)nn12`, for which the “activity change, negative = inhibition” value is -7.35%.
Consider `CCCC[N+]12C3CC(C(CC)[C@H]1O)[C@@H]1C(O)C4(C[C@@H]12)c1ccccc1N(C)C34` (stereo not given in full), for which the “activity change, negative = inhibition” value was -27.4%.
Take `CC[C@@H](CO)NC(=O)[C@H]1C=C2c3cccc4c3c(cn4C)C[C@H]2N(C)C1`: the “activity change, negative = inhibition” value is -22.5%.
On to `CN1CCC2(CC1)CCN(C(=O)Oc1ccccc1)CC2`, for which the “activity change, negative = inhibition” value is -7.94%.
For the molecule `c1cnc(N2CC[C@@]3(CCCNC3)C2)nc1`, the “activity change, negative = inhibition” value is 17.2%.
As for `O=C1/C(=C\c2ccccc2)C[C@@]2(O)[C@H]3Cc4ccc(O)c5c4[C@@]2(CCN3CC2CC2)[C@H]1O5`, the figure is 114%.
For `CC(=O)O[C@@H]1C[C@@]2(C)C(c3ccoc3)C[C@H]3O[C@]32[C@]2(C)C(=O)C(O)=C3C(C)(C)C(=O)C=C[C@]3(C)C12` (stereo not given in full), the “activity change, negative = inhibition” value was 41.8%.
Regarding `CN1CCC2(CC1)CCN(C(=O)c1ccco1)CC2`, the “activity change, negative = inhibition” value is -29.3%.
Consider `CC(C)CN1CCC2(CC1)CCN(C(=O)Oc1ccccc1)CC2`, for which the “activity change, negative = inhibition” value was -11.3%.
On to `O=C(O)[C@@H]1Cc2[nH]cnc2C(c2cccnc2)N1` (stereo not given in full), for which the “activity change, negative = inhibition” value is -15%.
Take `O=C(Nc1ccccc1)N1CC[C@@]2(CCCNC2)C1`: the “activity change, negative = inhibition” value is 29.8%.
As to `COCC#CCN1CCCCC1c1cccnc1` (stereo not given), the “activity change, negative = inhibition” value is 9.96%.
`COc1ccccc1CN1CC[C@@]2(CCCN(C(=O)Oc3ccccc3)C2)C1`: the “activity change, negative = inhibition” value was -14.1%.
